Shown are actives, neighbours in structure and some others; about 4% of the full set was active somewhere.
MazF activator – activators of E. coli MazEF toxin-antitoxin RNase, primary screen, biochemical, fluorescence, uHTS; Endoribonuclease toxin MazF (Escherichia coli (strain K12)), P0AE70; FAM/BHQ RNA-DNA oligo cleavage fluorescence, 5 h; activation, % at 20 µM; 350,000 compounds, 0.32% hits; in the data active = activation above about 50%
Target sequence (P0AE70 whole entry, looked up): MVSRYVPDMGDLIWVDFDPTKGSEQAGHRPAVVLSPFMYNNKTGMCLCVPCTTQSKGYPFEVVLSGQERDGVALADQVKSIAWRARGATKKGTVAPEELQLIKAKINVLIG
Mtb FBA inh – Mtb FBA enzyme inhibitors, primary screen, biochemical, fluorescence, strain H37Rv; Fructose-bisphosphate aldolase (Mycobacterium tuberculosis (strain ATCC 25618 / H37Rv)), …; purified M. tuberculosis FBA, fluorescence read-out; inhibition, % at 1 µM; 360,000 compounds, 2.3% hits; in the data active = inhibition above about 27%;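 also: 0% = vehicle and 100% = reference inhibitor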
Target sequence (P9WQA3 whole entry, looked up): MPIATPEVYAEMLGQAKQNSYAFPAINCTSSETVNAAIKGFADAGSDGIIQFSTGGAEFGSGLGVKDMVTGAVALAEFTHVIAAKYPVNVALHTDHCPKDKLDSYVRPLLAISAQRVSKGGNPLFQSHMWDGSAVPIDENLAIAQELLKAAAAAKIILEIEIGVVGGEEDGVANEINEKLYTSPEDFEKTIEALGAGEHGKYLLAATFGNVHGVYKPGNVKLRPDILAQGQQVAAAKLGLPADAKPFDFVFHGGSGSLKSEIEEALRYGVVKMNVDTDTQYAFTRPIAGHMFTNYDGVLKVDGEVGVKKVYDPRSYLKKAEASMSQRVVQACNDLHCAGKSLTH
Mtb bLac sens – beta-lactam sensitization of Mtb H37Rv, H37Rv; 330,000 compounds, 0.27% hits; M. tuberculosis H37Rv growth with meropenem, percent inhibition; inhibition, % at 25 µM; AID 434955, 2010; call rule not given here;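 also: growth measured after seven days incubation then overnight dye step; 0% = bacteria only wells and 100% = bacteria with antibiotic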
CCHF vOTU inh – CCHFV vOTU protease inhibitors, primary screen, biochemical, Pep-AMC substrate, fluorescence | inhibition, % at 11.5 µM | 370,000 compounds, 0.55% hits; also: 0% = vehicle wells with enzyme and 100% = no enzyme wells
GDH-TPI counter-1 – GDH-TPI coupling enzyme inhibitors, primary screen, artefact control for M. tuberculosis FBA inhibitor project, biochemical, absorbance, full deck; inhibition, % at 4.8 µM; AID 588335, 2011; GDH-TPI coupled enzyme counterscreen, NADH absorbance; 360,000 compounds, 1.2% hits;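 also: 0% = DMSO wells and 100% = wells lacking the enzyme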
Mtb FBA inh conf – M. tuberculosis aldolase blockers, biochemical, fluorescence, strain H37Rv, confirmation | shares compounds with Mtb FBA inh | purified M. tuberculosis FBA, fluorescence read-out | inhibition, % at 1 µM | 5,600 compounds, 78% hits; in the data active = inhibition above about 27%;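 also: 0% = vehicle wells and 100% = reference inhibitor wells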
GDH-TPI counter-2 – GDH-TPI coupling enzyme inhibitors, artefact control for M. tuberculosis FBA inhibitor project, biochemical, fluorescence, high throughput | 5,600 compounds, 81% hits | shares compounds with Mtb FBA inh | inhibition, % at 1 µM | GDH-TPI coupled enzyme counterscreen; in the data active = inhibition above about 10%
Numbers without * were called inactive; / = no result shown; + = active, no number. Rule as the data show it, unless noted: active = inhibition above about 30%; inactive = the rest.

SMILES	MazF activator	Mtb FBA inh	Mtb bLac sens	CCHF vOTU inh	GDH-TPI counter-1	Mtb FBA inh conf	GDH-TPI counter-2
COC(=O)[C@]12C[C@H](CC(=O)N3CCCC3)C(=O)N(Cc3ccc(Cl)cc3Cl)C1=C[C@H](COCc1ccccc1)O[C@@H]2C	/	/	/	2	/	/	/
COC(=O)c1cccc(NC(=O)C(C)(C)C)c1	3	36*	-1	-16	8	+	+
O=C(NCCc1ccccc1)OCc1cn(-c2cccc(Cl)c2)nn1	/	/	/	3	/	/	/
O=c1[nH]c2cc3c(cc2cc1CN(CC1CCCO1)S(=O)(=O)c1ccccc1)OCCO3 (stereo not given)	-2	28*	1	-14	21	-1	-5
CCOC(=O)c1cn(C2CC2)c2c(F)c(NCCCN(C)C)c(F)cc2c1=O	6	70*	-9	-21	18	134*	79*
CCOC(=O)CNC(=O)Nc1nnc(-c2ccc(OCC)cc2)o1	12	63*	-3	-4	-1	1	-5
Cc1ccc2cc(C#N)c(NCCNC(=O)C3CC3)nc2c1C	2	32*	-3	-22	-2	133*	111*
c1ccc(SCc2cn3cccnc3n2)nc1	-8	74*	12	-56	-7	65*	39*
N#Cc1c(F)cccc1N1CCC(C#N)CC1	2	31*	15	-21	6	154*	115*
O=C1CC(C(=O)Nc2ccccc2)C2(CCCCC2)O1 (stereo not given)	3	50*	-8	2	2	3	-4
CCCN(CCC)C(=O)c1cc2c(=O)n3cccc(C)c3nc2s1	8	30*	5	-46	24	137*	98*
Cc1cccn2c(=O)c3cc(C(=O)NC4CCCCC4)c(=N)n(Cc4ccccc4)c3nc12	-44	62*	99	-40	4	103*	89*
CCC(=O)NCCNc1nc2cc(C)c(C)cc2cc1C#N	-1	53*	-3	-16	4	6	-2
COc1cccc(CN(C(=O)c2ccc([N+](=O)[O-])cc2)C2CCS(=O)(=O)C2)c1 (stereo not given)	4	64*	5	21	12	101*	79*
CCC(C)(C)n1nnnc1CN1CCC(NC(=O)c2ccc(Br)cc2)CC1	-2	33*	-3	6	4	4	-2
COC(=O)[C@]12C[C@H](CC(=O)NCCC(C)C)C(=O)N(Cc3ccc(Cl)cc3Cl)C1=C[C@H](C1CCCC1)O[C@@H]2C	/	/	/	27	/	/	/
O=C(c1ccncc1)c1ccc(N2CCN(C3CC(=O)N(Cc4ccccc4)C3=O)CC2)cc1 (stereo not given)	-6	9	45	9	18	/	/
CCC(=O)Nc1cc2nn(-c3ccc(OC)cc3)nc2cc1C	-11	66*	1	-56	3	39*	28*
COc1ccc2c(c1OC)C(=O)N1N=C(c3ccc(F)cc3)CC21 (stereo not given)	0	2	-1	5	3	/	/
CCCCNc1c(-c2ccc(OC)c(SC(C)CC)c2)nc2cnccn12 (stereo not given)	-22	15	/	-2	13	/	/
Nc1ccc(C(=O)Nc2ccc3c(O)cc(S(=O)(=O)O)cc3c2)cc1	1	0	/	-2	14	/	/
N#CCCN(C(=O)Nc1ccc(Cl)cc1)c1ccccc1	-5	1	-6	1	-1	/	/
S=C(NCc1cccc(Cl)c1)OC1CCC12CCC(c1ccccc1)CC2 (stereo not given)	/	/	/	6	/	/	/
Cc1ccc(O)c(C(=O)c2cnn(C(=O)Cc3csc(C)n3)c2)c1	-1	6	-3	-2	13	/	/
COC(=O)[C@]1(C#N)CC(=O)N(Cc2ccc(Cl)cc2)[C@@H]1c1ccc(OC)cc1	/	/	/	-1	/	/	/
SMILES	MazF activator	Mtb FBA inh	Mtb bLac sens	CCHF vOTU inh	GDH-TPI counter-1	Mtb FBA inh conf	GDH-TPI counter-2
O=C(O)Cn1c(-c2ccccc2)cc2ccccc21	1	47*	0	-16	7	104*	95*
CN(Cc1ccco1)C(=O)c1cccc2c1C(=O)N(Cc1cccnc1)C2	/	/	/	0	/	/	/
CC(CCN1CCC(C(O)(c2ccccc2)c2ccccc2)CC1)Oc1cccc(Br)c1 (stereo not given)	/	/	/	13	/	/	/
Cc1ccc(S(=O)(=O)c2cc3c(=O)n4cccc(C)c4nc3n(Cc3ccncc3)c2=N)cc1	7	5	-4	/	-1	/	/
COC(=O)c1ccc(-c2ccc(/C=N/NC(=O)CC3(C)OCCCO3)o2)cc1	2	34*	10	-9	23	+	177*
Cc1cc(OCC(=O)NCc2ccncc2)c2c3c(c(=O)oc2c1)CCCC3	6	85*	14	-18	4	122*	94*
COC(=O)CSc1nnc([C@H](Cc2ccccc2)NC(=O)OC(C)(C)C)o1	0	44*	100	0	0	67*	64*
Clc1ccc2nc(-c3ccc4c(c3)OCO4)cn2c1	6	45*	7	-62	29	+	+
COc1ccc(CNC(=O)c2ccccc2NC(=O)C2=CSCCO2)c(OC)c1	4	1	6	9	9	/	/
O=C(OCc1cn(Cc2ccccc2F)nn1)N1CCCC1	/	/	/	0	/	/	/
CC1CCCN(C(=O)c2cc3c(=O)n4ccccc4nc3s2)C1 (stereo not given)	2	59*	18	-89	20	50*	30*
O=C(NC1CCCC1)C1(C(=O)C2CC2)CC(c2ccccc2C(F)(F)F)=NO1 (stereo not given)	/	/	/	10	/	/	/
Cc1ccc(-c2cc(C(=O)NCC(c3ccccc3)N(C)C)c3ccccc3n2)o1 (stereo not given)	-3	71*	-11	-74	18	54*	46*
CC(C)CN(C(=O)COC(=O)c1ccccc1NCc1ccco1)c1c(N)n(Cc2ccccc2)c(=O)[nH]c1=O	-16	31*	1	-25	-1	152*	123*
c1ccc2c(SCc3cn4cccnc4n3)ncnc2c1	9	6	-9	-17	7	/	/
CC(C)CCN(C)C1CCN(C(=O)NCc2ccccc2)CC1	/	/	/	15	/	/	/
O=C(CSc1nnc(-c2ccccn2)n1-c1ccccc1)Nc1cccc2ccccc12	/	/	/	2	/	/	/
CCN(CC)c1ccc(C(=O)N/N=C(\C)c2cccnc2)cc1	2	0	1	9	21	/	/
CCN(CC)C(=O)COc1c(-c2ccco2)oc2ccccc2c1=O	-9	27*	-6	-30	33*	156*	155*
CCN(C(=O)c1cc2c(=O)n3cccc(C)c3nc2n1CCCOC)C1CCCCC1	1	38*	2	-29	13	103*	85*
Cc1c(OCC(=O)N2CCC(C(=O)O)CC2)ccc2c3c(c(=O)oc12)CCC3	-13	15	-12	-11	25	/	/

Compound activity (PubChem)
